High-throughput results: PubChem, several laboratories
AHR act: human AHR activation. P35869. AHR-responsive luciferase reporter cells, luminescence. activation, % at 5 µM. actives 2.5% (n = 320,000); in the data active = activation above about 47%
Target sequence (P35869 whole entry, looked up): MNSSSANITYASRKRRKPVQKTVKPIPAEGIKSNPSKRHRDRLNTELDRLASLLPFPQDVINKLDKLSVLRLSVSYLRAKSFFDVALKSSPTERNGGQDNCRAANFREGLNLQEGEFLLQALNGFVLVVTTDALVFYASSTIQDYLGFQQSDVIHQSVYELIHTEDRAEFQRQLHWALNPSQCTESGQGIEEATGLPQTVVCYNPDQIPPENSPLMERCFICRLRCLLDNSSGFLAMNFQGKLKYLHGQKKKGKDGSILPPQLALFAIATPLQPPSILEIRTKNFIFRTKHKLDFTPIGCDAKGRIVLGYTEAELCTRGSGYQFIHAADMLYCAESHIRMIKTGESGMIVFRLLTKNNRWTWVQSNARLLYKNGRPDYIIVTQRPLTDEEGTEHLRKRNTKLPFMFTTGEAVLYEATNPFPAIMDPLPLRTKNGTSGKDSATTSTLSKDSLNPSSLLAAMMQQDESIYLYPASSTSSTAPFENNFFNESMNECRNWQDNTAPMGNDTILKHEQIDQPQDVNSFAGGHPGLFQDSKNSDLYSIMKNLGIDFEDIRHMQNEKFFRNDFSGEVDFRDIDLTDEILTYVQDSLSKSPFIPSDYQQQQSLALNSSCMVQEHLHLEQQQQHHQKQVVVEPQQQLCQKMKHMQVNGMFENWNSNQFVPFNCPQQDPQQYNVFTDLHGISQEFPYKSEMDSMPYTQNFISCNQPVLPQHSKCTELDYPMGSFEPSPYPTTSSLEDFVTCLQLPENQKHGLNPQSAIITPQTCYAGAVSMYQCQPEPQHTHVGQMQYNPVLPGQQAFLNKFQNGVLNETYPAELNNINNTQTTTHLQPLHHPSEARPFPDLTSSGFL
GAA850 FXN act: activators of GAA850 frataxin (FXN) promoter; HEK293 lucGAA850 FXN promoter luciferase reporter, 24 h; percent of 10 µM SAHA response; activation, % at 6 µM; actives 0.56% (n = 360,000); AID 540364;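 active = activation above the average of all compounds screened plus 3 SD, cutoff fixed separately per campaign, cut at about 7.5% in these data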
HSF1 activator: increases HSF-1 driven luciferase reporter signal | AID 504408 | NIH3T3-HGL HSF-1 luciferase reporter, MG132, 8 h; 100% = twice DMSO control signal | actives 1.7% (n = 300,000) | activation, % at 9 µM;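 active = mean replicate activation of at least 50% with a set share of replicates each reaching 50%; inconclusive = only one of those two conditions met; inactive = mean below 50% and too few replicates reaching it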
HSF1 inhib: HSF1 inhibition. activity change, negative = inhibition, % at 7.5 µM (by protocol). AID 2098. NIH3T3-HGL HSE-luciferase, MG132-induced, luminescence 8 h; hits give low values. actives 0.77% (n = 300,000);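 active = more than half of replicate wells show activity change below -50%, luminescence cut by over half; inconclusive = some wells, but at most half, below -50%; inactive = no replicate well below -50%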;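 note: luciferase reports HSF-1 transcriptional activity via heat shock element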
AHR act cf: confirmation of human aryl hydrocarbon receptor activators | shares compounds with AHR act | human cells, AHR-responsive luciferase reporter, luminescence | activation, % at 9 µM | actives 87% (n = 2,300) | AID 2845; in the data active = activation above about 49%;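 note: HepG2 hepatoma cells carrying a DRE-driven firefly luciferase reporter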
PXR act counter: PXR activation, counter-screen for AHR activators; activation, % at 11.6 µM; AID 434939; cell-based PXR reporter, luciferase luminescence; shares compounds with AHR act; actives 88% (n = 2,300); in the data active = activation above about 11%;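 note: human hepatoma DPX-2 cells expressing full-length human PXR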
Each line names hits and unclear results; the compound was inactive in the other large screens (follow-up assays come after a bar, where shown). Rows were chosen to be rich in hits. Some 4.6% of all compounds tested hit in one or more screens of this group.

COc1ccccc1C1CC(c2cccs2)=Nc2ccccc2S1 (stereo unspecified)	AHR act 102 | AHR act cf 93 | PXR act counter 55
CCOC(=O)N1CCN(c2c(N3CCN(c4ccccc4F)CC3)c(=O)c2=O)CC1	none
Cc1occc1C(=O)Nc1ccc2c(c1)OCO2	AHR act 125 | AHR act cf 51 | PXR act counter 47
CCn1nc(C)cc1-c1nnc(SCC(=O)Nc2ccccc2)n1CCCOC	none
O=c1c[n+]([O-])c2ccccc2n1OCc1c(F)cccc1F	AHR act 80 | AHR act cf 92 | PXR act counter 43
Fc1ccc(Nc2cccc3nccnc23)cc1	AHR act 137 | AHR act cf 58 | PXR act counter 13
CC(=O)c1c(C)[nH]c(C(=O)Nc2nccs2)c1C	AHR act 133.5 | AHR act cf 73.6 | PXR act counter 35.8
O=C1C(c2cc(=O)c3ccccc3[nH]2)=C(O)c2ccccc21	AHR act 167.3, HSF1 activator 65.0 | AHR act cf 191.5 | PXR act counter 25.3
O=C(N/N=C/c1c[nH]c2ccccc12)c1[nH]c2ccc(Br)cc2c1-c1ccccc1	none (no result: AHR act)
CC(=O)n1cc(/C=N/NC(=O)c2sc(C)nc2C)c2ccccc21	AHR act 94 | AHR act cf 64
CCc1ccc2oc(-c3cc(N=Cc4cccc(OC)c4O)ccc3O)nc2c1	AHR act 125 (no result: GAA850 FXN act) | AHR act cf 113 | PXR act counter inactive
COc1ccc(/C=C/C(=O)c2oc3ccc(F)cc3c2C)cc1	AHR act 81.3 | AHR act cf 130.2 | PXR act counter 74.7
CNc1ccccc1-c1nc2ccccc2n(C)c1=O	AHR act 112.6 (no result: HSF1 activator, HSF1 inhib) | AHR act cf 107.5 | PXR act counter 41.4
COc1ccccc1CC(=O)N1CCN(c2ccc([N+](=O)[O-])cc2)CC1	none
N#Cc1c(-c2cccnc2)c2c([nH]c1=O)-c1ccccc1OC2	none
COc1ccc(-c2csc(-c3cccs3)n2)c(OC)c1	AHR act 80.4, HSF1 activator 61.0 | AHR act cf 118.9 | PXR act counter 38.6
O=C(Nc1ccccc1)c1ccc(-c2ccccc2Cl)o1	none
CC(=O)c1c(C)nc(-c2ccc(Cl)cc2)nc1N=CN(C)C	AHR act 89.7 | AHR act cf 97.9 | PXR act counter 34.6
Cc1ccc(C(=O)Nc2nnc(Cc3ccccc3)s2)cc1	none
O=C(c1ccccn1)N1N=C2/C(=C/c3ccccc3)CCCC2C1c1ccccc1 (stereo unspecified)	AHR act 112 | AHR act cf 108 | PXR act counter 65
O=C1CN(C(=O)CNC(=O)c2cccc(Cl)c2)c2ccccc2N1	none
CCCC(=O)Nc1c2c(nc3ccccc13)N(c1ccccc1)CC2	AHR act 108 | AHR act cf 98 | PXR act counter 23
COc1cc(C)ccc1OCCOCCN(C)Cc1ccccc1	none
O=c1nc(Nc2ccc(Br)cc2)sc2ccc([N+](=O)[O-])cc12	AHR act 95.6 | AHR act cf 101.7
Cc1cc(/C=C2/NC(=O)NC2=O)c(C)n1-c1ccccn1	AHR act 137 | AHR act cf 88 | PXR act counter 23
c1ccc(-c2nnc3n2N=C(c2ccc4c(c2)OCO4)CS3)nc1	AHR act 93.8 | AHR act cf inactive | PXR act counter 12.9
CC(=O)N(CCN(C(C)=O)c1ccccc1)c1ccccc1	none
COc1ccc(C(=O)N/N=C/c2sc(N3CCOCC3)nc2-c2ccccc2)cc1OC	none
O=C(CSc1ccc(F)cc1)Nc1ccccc1Br	none
c1ccc2oc(-c3ccc4nc[nH]c4c3)nc2c1	AHR act 97 | AHR act cf 147 | PXR act counter 14
Cc1cc(-c2nc(C)c(-c3nnc(SCC(=O)Nc4cc(Cl)cc(Cl)c4)n3C)s2)no1	none
c1ccc(-c2cc3c(-n4cccc4)ncnc3o2)cc1	AHR act 86 | AHR act cf 105 | PXR act counter 23
CNC(=O)c1[nH]cnc1C(=O)Nc1ccc(OC)cc1	AHR act 126 | AHR act cf 124 | PXR act counter 27
O=C(COc1ccc2c(-c3ccccc3)cc(=O)oc2c1)NCCN1CCOCC1	none
COc1ccc(OC)c(S(=O)(=O)N2Cc3ccccc3CC2C(=O)Nc2nccs2)c1 (stereo unspecified)	AHR act 84 (no result: HSF1 activator, HSF1 inhib) | AHR act cf 60 | PXR act counter 135
CCOc1ccc(NC(=O)CCSc2ccc3ccccc3n2)cc1	none
Cc1nn(-c2ccccc2)c2nc(N)c(C#N)c(-c3ccc(C(C)(C)C)cc3)c12	none
CCNC(=S)/N=C(/Nc1ccccc1)Nc1nc(C)cc(C)n1	AHR act 80 | AHR act cf 113 | PXR act counter 64
[O-][n+]1onc2c3cc(-c4ccccc4)nnc3ccc21	AHR act 88.1 | AHR act cf 107.6
COC(=O)c1c(N)n(CCCN2CCOCC2)c2nc3ccccc3nc12	none
CCCCOc1ccccc1NC(=O)CC1Nc2ccccc2NC1=O (stereo unspecified)	none
Cc1csc(SCC(=O)Nc2cccc(S(=O)(=O)N3CCCC3)c2)n1	none
COc1ccc2nc(NC(=O)CSc3cn[nH]n3)sc2c1	none
COCCCNC(=O)COc1ccc(S(=O)(=O)NCc2ccccc2)cc1Cl	none
O=C(N/N=C/c1sc(N2CCOCC2)nc1-c1ccccc1)c1ccc(O)cc1	AHR act 94.6, HSF1 activator inconclusive | AHR act cf 48.9 | PXR act counter 11.5
Cc1cc(C)nc(/N=C(\N)Nc2ccc(C)c([N+](=O)[O-])c2)n1	AHR act 122 | AHR act cf 84 | PXR act counter 68
C/C(=N\Nc1cc(N2CCOCC2)ncn1)c1ccccc1	AHR act 89 | AHR act cf inactive | PXR act counter 50
CC(C(=O)NC1CCCC1)N1CCN(Cc2ccccc2)CC1 (stereo unspecified)	none
Cn1c(C(=O)N2CCC(C(N)=O)CC2)cc2cc(Cl)ccc21	AHR act 101 | AHR act cf 116
COc1cc2c(cc1OC)C(c1ccc(Br)cc1)CC(=O)N2 (stereo unspecified)	none (no result: AHR act)
O=C(CSc1ccc2nnc(-c3cccnc3)n2n1)NCc1ccc2c(c1)OCO2	none
CC(=O)C1=C(O)C(=O)N(c2cccc(Br)c2)C1c1ccc(Br)cc1 (stereo unspecified)	none
O=c1c2ccccc2nc2c3ccccc3c(NCc3ccccn3)nn12	AHR act 118.5 | AHR act cf 113.0 | PXR act counter 128.1
COc1cccc2sc3ccc(C#CC4(O)CCCCC4)cc3c(=O)c12	none
CN(C)S(=O)(=O)c1cccc(C(=O)N=C2N=C3C=CC(Cl)=CN3Cc3ccccc32)c1	AHR act 97.0, HSF1 activator 59.9 | AHR act cf 50.2 | PXR act counter 32.2
O=C(Nc1cccnc1)Nc1ccc2c(c1)OCO2	AHR act 85 | AHR act cf 91 | PXR act counter 16
O=C(O)CN1C(=O)/C(=C\c2cccc(OCc3ccc(F)cc3)c2)SC1=S	none (no result: AHR act)
CCc1nnc(NC(=O)C2Cc3ccccc3CN2S(=O)(=O)CC)s1 (stereo unspecified)	none
